# Results published in PubChem BioAssay (NCATS).
# Unmarked numbers belong to inactive results. Results filed as inconclusive are left out. A call without a number means that no potency is given here. The source made the active and inactive calls. Calls come from the whole dose curve; as a rule, active = well fitted curve in the direction sought with a large enough effect; inconclusive = small, poorly fitted or top-dose-only effect, or another doubt; inactive = no such curve, though single readings can be large; an effect the other way counts as inactive or inconclusive.
# What was measured:
# [1] = Cellular Toxicity (caspase-3) Mesangial (AID 660); settings: mesangial cells, normalized: DMSO 0%, 100 µM tamoxifen 100%; at 91.7 µM (top of the series);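 note: combined caspase 3 and 7 activity read by Caspase-Glo luminescence; cells exposed to compound for 16 h before the caspase read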
# Summary of the method: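 Human renal glomerular mesangial cells, 1000/well, 5 h at 37 C before 16 h compound treatment. Caspase-Glo 3/7 luminescence after 20 min; normalized to DMSO and 100 uM tamoxifen, AC50 from Hill fit.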
# [2] = Cellular Toxicity (caspase-3) SK-N-SH (AID 661)
# Summary of the method: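 Human SK-N-SH neuroblastoma cells, 1500/well, were exposed to compounds for 16 hours at 37 °C. Caspase-Glo 3/7 luminescence was normalized to DMSO (basal) and 10 uM staurosporine (100%), and AC50 came from a Hill fit.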
# [3] = Cellular Toxicity (caspase-3) H-4-II-E (AID 663); settings: H-4-II-E rat hepatoma, scaled: DMSO 0%, 100 µM tamoxifen 100%; at 92.2 µM (top of the series);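 note: cells exposed to compound for 16 hr before readout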
# Summary of the method: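 Luminescence from caspase-cleaved aminoluciferin substrate, read 20 min after reagent addition, reports caspase 3/7 activation in rat H-4-II-E cells after 16 hr compound exposure. Normalized to DMSO (basal) and 100 uM tamoxifen (100%); AC50 from Hill fits.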
# [4] = Cellular Toxicity (caspase-3) Hek293 (AID 664); settings: HEK293 caspase-3 activation, DMSO = 0%, 100 µM tamoxifen = 100%; at 92.2 µM (top of the series);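 note: cells exposed to compound for 16 h at 37 °C before readout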
# Summary of the method: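 HEK293 cells in complete medium treated 16 h at 37 °C, then Caspase-Glo 3/7 luminescence read after 20 min at room temperature. Normalized to DMSO and 100 uM tamoxifen; AC50 from Hill fit of concentration-response.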
# [5] = Cellular Toxicity (caspase-3) N2a (AID 665);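 note: compound exposure lasted 16 h at 37 °C before readout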
# Summary of the method: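 Mouse N2a neuroblastoma cells, 1500 per well, treated 16 h at 37 °C in complete medium; caspase-3/7 activity by Caspase-Glo luminescence after 1 h. Normalized to DMSO and 10 uM staurosporine; AC50 from Hill fits.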
# [6] = Cellular Toxicity (caspase-3) NIH 3T3 (AID 666)
# Summary of the method: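 Mouse NIH 3T3 fibroblasts (1000/well) treated 16 h at 37 C; caspase-3/7 activity measured by Caspase-Glo 3/7 luminescence after 20 min. Normalized to DMSO and 100 uM tamoxifen; AC50 from Hill fits.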
# [7] = Cellular Toxicity (caspase-3) Renal Proximal Tubule (AID 667); settings: Potency: caspase-3 activation;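 note: cells exposed to compound for 16 hours at 37 °C before detection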
# Summary of the method: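 In qHTS format, rat primary proximal tubule cells seeded at 1000 per well are exposed to compounds for 16 hours at 37 °C. An increase in Caspase-Glo 3/7 luminescence indicates caspase activation.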
# [8] = biological target: Cytochrome P450 3A4 (Homo sapiens) (UniProt P08684); assay: qHTS Assay for Inhibitors and Substrates of Cytochrome P450 3A4 (AID 884); note: nearly all actives have a fitted effect of over 50% in size; note: potency is the fitted concentration of half-maximal effect
# Summary of the method: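 20 nM human CYP3A4 with 25 uM Luciferin-PPXE (at KM) in 200 mM KPO4, preincubated 10 min with compound; NADPH regeneration started a 60 min RT reaction. Luciferin detected by luminescence, normalized to 57 uM ketoconazole as full inhibition.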
# [9] = Cell Viability - LYMP2-001 (AID 921);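 note: cells exposed to compound for 24 h at 37 °C; nearly all actives have a fitted effect of over 70% in size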
# Summary of the method: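 qHTS, 1536-well; lymphoblastoid cells, 24 hr compound, 37 C; ATP by CellTiter-Glo, 30 min RT; luminescence; Hill-fit AC50.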
# [10] = MultiTox-Fluor Cytotoxicity Assay - LYMP1-001 - Dead Cells (AID 946)
# Summary of the method: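 Seed 2500 LYMP1-001 cells/well, incubate 5 hr at 37 C; add compound, 16 hr at 37 C; add MultiTox-Fluor reagent, 60 min RT; read dead-cell fluorescence Ex/Em=485/520. Normalize to DMSO and 15 uM tetraoctylammonium bromide.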
# [11] = MultiTox-Fluor Cytotoxicity Assay - LYMP1-001 - Live Cells (AID 947)
# [12] = Cell Viability - LYMP1-002 - Assay at 16 hr (AID 948)
# Summary of the method: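 Acute cytotoxicity is scored as a concentration-dependent fall in intracellular ATP in a human lymphoblastoid line (LYMP1-002) after 16 hr compound exposure at 37 C, measured by luciferase luminescence.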
# [13] = MultiTox-Fluor Cytotoxicity Assay - LYMP1-002 - Live Cells (AID 955)
# Summary of the method: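 Human lymphoblastoid LYMP1-002 cells, 2500/well, treated 16 h at 37 C in complete medium. Live-cell protease activity via GF-AFC fluorescence (Ex/Em 405/510) after 60 min reagent incubation; AC50 from Hill fits.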
# [14] = MultiTox-Fluor Cytotoxicity Assay - LYMP1-002 - Dead Cells (AID 960); note: nearly all actives have a fitted effect of over 60% in size
# Summary of the method: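 Human lymphoblastoid LYMP1-002 cells, 2500/well, treated 16 h at 37 C; dead-cell protease cleavage of bis-AAF-R110 read by fluorescence (485/520); normalized to DMSO and 15 uM tetraoctylammonium bromide; AC50 from Hill fit.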
# [15] = MultiTox-Fluor Cytotoxicity Assay - LYMP1-003 - Dead Cells (AID 961); note: nearly all actives have a fitted effect of over 70% in size
# Summary of the method: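 LYMP1-003 lymphoblastoid, 2500 cells/well, 5 hr settle then 16 hr cpd at 37 C; MultiTox-Fluor reagent 60 min RT; Ex/Em 485/520 dead-cell signal; norm. DMSO = 0%, 15 uM tetraoctylammonium bromide = 100%; Hill AC50.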
# [16] = MultiTox-Fluor Cytotoxicity Assay - LYMP1-003 - Live Cells (AID 962);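 note: cytotoxic hits lower the live-cell protease signal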
# Summary of the method: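 LYMP1-003 lymphoblastoid cells, 2500/well in complete medium, treated 16 h at 37 C; live-cell protease cleavage of GF-AFC read by fluorescence (Ex/Em 405/510) after 60 min reagent; AC50 from Hill fits of concentration-response.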
# [17] = Cell Viability - LYMP1-003 - Assay at 24 hr (AID 963)
# Summary of the method: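 Human lymphoblastoid LYMP1-003 cells, 2500/well, treated 24 h at 37 C in complete medium. Viability read as intracellular ATP by CellTiter-Glo luminescence after 30 min at room temperature; AC50 from Hill-equation fits of qHTS concentration-response.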
# [18] = Cell Viability - LYMP1-003 - Assay at 40 hr (AID 964); note: nearly all actives have a fitted effect of over 60% in size
# Summary of the method: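 LYMP1-003 human lymphoblastoid cells, 2500/well, preincubated 5 h at 37 C, then treated with compound for 40 h at 37 C. Intracellular ATP read by CellTiter-Glo luminescence after 30 min at room temperature; AC50 from Hill-equation fits.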
# [19] = Cell Viability - LYMP2-003 (AID 965);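 note: cells exposed to compounds for 24 h before reading; nearly all actives have a fitted effect of over 50% in size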
# Summary of the method: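 Acute cytotoxicity is scored as a concentration-dependent drop in intracellular ATP, measured by luciferase luminescence in human lymphoblastoid cells treated for 24 hours at 37 C. AC50 values derive from Hill-equation modelling.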
# [20] = biological target: Cytochrome P450 3A4 (Homo sapiens) (UniProt P08684); assay: qHTS Assay for Activators of Cytochrome P450 3A4 (AID 885); note: nearly all actives have a fitted effect of over 65% in size
# Summary of the method: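 Steps: enzyme/substrate mix dispensed; compound added, 10 min RT; NADPH regeneration solution added, 60 min RT; luciferin detection buffer stops reaction; 20 min later luminescence measured.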
# Chain of Cytochrome P450 3A4 (Homo sapiens) (P08684 whole entry, looked up): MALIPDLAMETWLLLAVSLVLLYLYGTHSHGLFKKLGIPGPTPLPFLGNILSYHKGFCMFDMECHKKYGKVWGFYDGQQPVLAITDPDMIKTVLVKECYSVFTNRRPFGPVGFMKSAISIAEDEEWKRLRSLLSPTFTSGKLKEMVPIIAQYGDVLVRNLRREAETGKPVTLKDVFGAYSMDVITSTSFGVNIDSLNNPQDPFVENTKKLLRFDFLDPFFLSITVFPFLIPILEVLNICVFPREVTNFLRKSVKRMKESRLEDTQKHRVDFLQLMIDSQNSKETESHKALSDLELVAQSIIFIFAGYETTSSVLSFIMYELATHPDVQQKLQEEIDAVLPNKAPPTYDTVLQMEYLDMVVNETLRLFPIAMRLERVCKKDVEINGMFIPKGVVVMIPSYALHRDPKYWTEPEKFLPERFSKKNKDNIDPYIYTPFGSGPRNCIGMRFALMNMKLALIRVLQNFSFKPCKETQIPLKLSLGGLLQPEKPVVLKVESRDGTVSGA
Structure (SMILES),caspase-3 activation [1] [%],outcome [2],caspase-3 activation [3] [%],caspase-3 activation [4] [%],outcome [5],outcome [6],Potency [7],Potency [8],Potency [9],outcome [10],outcome [11],outcome [12],outcome [13],outcome [14],Potency [15],Potency [16],Potency [17],Potency [18],Potency [19],outcome [20]
Cc1cccc(C(=O)O)c1,-1.17,inactive,-1.62,-3.34,inactive,inactive,inactive,inactive,inactive,inactive,inactive,inactive,inactive,inactive,inactive,inactive,inactive,inactive,–,–
CC#N,1.61,inactive,0.385,1.27,inactive,inactive,inactive,inactive,inactive,inactive,inactive,inactive,inactive,inactive,inactive,inactive,inactive,inactive,inactive,–
CCCC=O,-0.494,inactive,-1.37,-2.73,inactive,inactive,inactive,inactive,inactive,inactive,inactive,inactive,inactive,inactive,inactive,inactive,inactive,inactive,inactive,–
Cc1cccc(C)c1,-0.476,inactive,0.714,2.59,inactive,inactive,inactive,inactive,inactive,inactive,inactive,inactive,inactive,inactive,inactive,inactive,inactive,inactive,–,–
Cc1cscn1,0.991,inactive,0.996,1.04,inactive,inactive,inactive,inactive,inactive,inactive,inactive,inactive,inactive,inactive,inactive,inactive,inactive,inactive,inactive,–
CC(C)c1ccccc1,-1.25,inactive,0.504,-0.725,inactive,inactive,inactive,inactive,inactive,inactive,inactive,inactive,inactive,inactive,inactive,inactive,inactive,inactive,–,–
Nc1cccc(O)c1,0.168,inactive,-0.484,1.1,inactive,inactive,inactive,inactive,inactive,inactive,inactive,inactive,inactive,inactive,inactive,inactive,inactive,inactive,inactive,–
Cc1cc(C)cc(O)c1,-0.0828,inactive,-0.413,0.338,inactive,inactive,inactive,inactive,inactive,inactive,inactive,inactive,inactive,inactive,inactive,inactive,inactive,inactive,inactive,–
Clc1ccc(Cl)c(Cl)c1Cl,-0.853,inactive,-0.982,-1.37,inactive,inactive,inactive,inactive,inactive,inactive,inactive,inactive,inactive,inactive,inactive,inactive,inactive,inactive,inactive,–
CCCCC(CC)CNCC(CC)CCCC (stereo unspecified),-1.31,inactive,-0.122,0.754,inactive,inactive,inactive,inactive,inactive,inactive,inactive,inactive,inactive,inactive,inactive,inactive,inactive,inactive,inactive,–
O=C1NC(=O)c2cc([N+](=O)[O-])ccc21,-0.781,inactive,-0.832,-0.133,inactive,inactive,inactive,15.8 µM (active),inactive,inactive,inactive,inactive,inactive,inactive,–,inactive,inactive,inactive,inactive,inactive
CCNS(=O)(=O)c1ccc(C)cc1,-0.106,inactive,-1.14,-2.66,inactive,inactive,inactive,inactive,inactive,inactive,inactive,inactive,inactive,inactive,inactive,inactive,inactive,inactive,–,–
NCCCCCCN,0.654,inactive,1.31,-1.45,inactive,inactive,inactive,inactive,inactive,inactive,inactive,inactive,inactive,inactive,inactive,inactive,inactive,inactive,–,–
NC(=O)c1ccccc1[N+](=O)[O-],-0.625,inactive,0.0974,0.369,inactive,inactive,inactive,inactive,inactive,inactive,inactive,inactive,inactive,inactive,inactive,inactive,inactive,inactive,inactive,–
